# “And” between values parts separate entries of the source, which are not always exact repeats. Identical values can stand only once. Some compounds were tested as several samples or in several runs, with calls that do not always agree. The source made the active and inactive calls. The calls were made as follows: active = hit-call score of the fitted dose curve at least 0.9, where 1 is the maximum; inactive = score below 0.9.
# Experiments:
# [1] = read-out: Tissue plasminogen activator (tPA), PLAT (gene 5327); assay: BSK_BF4T_tPA: BioMAP Diversity Plus: BF4T Assay for Tissue plasminogen activator (tPA) Biomarker Activity (AID 2284272); conditions: primary human bronchial epithelial cells with fibroblasts
# How it was run: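 tPA level quantified by ELISA at 24 h post-treatment in bronchial epithelial/dermal fibroblast co-cultures, gain of signal scored against DMSO baseline. Parallel cultures stained with 0.1% SRB (560 nm) to flag overt cytotoxicity.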
# [2] = read-out: Plasminogen Activator Inhibitor-1 (PAI1), SERPINE1 (gene 5054); assay: BSK_BF4T_PAI1: BioMAP Diversity Plus: BF4T Assay for Plasminogen Activator Inhibitor-1 (PAI1) Biomarker Activity (AID 2284273); conditions: primary human bronchial epithelial cells with fibroblasts
# How it was run: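 PAI-1 levels quantified by ELISA 24 h post-dosing in bronchial epithelial cell plus dermal fibroblast cultures. Signal gain referenced to DMSO baseline. Sulforhodamine B total-protein staining of parallel wells checked cytotoxicity.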
# [3] = read-out: urokinase Plasminogen Activator (uPA), PLAU (gene 5328); assay: BSK_BF4T_uPA: BioMAP Diversity Plus: BF4T Assay for urokinase Plasminogen Activator (uPA) Biomarker Activity (AID 2284275); conditions: primary human bronchial epithelial cells with fibroblasts
# How it was run: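 uPA levels measured by ELISA at 24 hours in BF4T cultures (bronchial epithelial cells plus dermal fibroblasts) and compared with DMSO; cytotoxicity tracked in parallel cultures by sulforhodamine B staining.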
# [4] = read-out: Matrix Metallopeptidase 9 (MMP9), MMP9 (gene 4318); assay: BSK_BF4T_MMP9: BioMAP Diversity Plus: BF4T Assay for Matrix Metallopeptidase 9 (MMP9) Biomarker Activity (AID 2284276); conditions: primary human bronchial epithelial cells with fibroblasts
# How it was run: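 MMP-9 levels were measured by ELISA after 24 h exposure of bronchial epithelial cell/dermal fibroblast co-cultures, with DMSO as baseline. Parallel cultures were stained with 0.1% SRB after TCA fixation, read at 560 nm, to flag overt cytotoxicity.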
# [5] = read-out: Interleukin-8 (IL8), CXCL8 (gene 3576); assay: BSK_IMphg_IL8: BioMAP Diversity Plus: IMphg Assay for Interleukin-8 (IL8) Biomarker Activity (AID 2284277); conditions: primary human endothelial cells with macrophages
# How it was run: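 IL-8 levels were measured by ELISA 24 h after dosing in primary human venular endothelial cell–macrophage cultures, referenced to DMSO; parallel SRB staining monitored overt cytotoxicity.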
# [6] = read-out: Intercellular Adhesion Molecule 1 (ICAM1), ICAM1 (gene 3383); assay: BSK_BE3C_ICAM1: BioMAP Diversity Plus: BE3C Assay for Intercellular Adhesion Molecule 1 (ICAM1) Biomarker Activity (AID 2284278); conditions: primary human bronchial epithelial cells;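 as to outcome: cell-surface ICAM-1 protein level quantified by ELISA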
# How it was run: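 hu bronchial epithelial primary cells, 24 h cpd exposure, ICAM-1 ELISA; gain-of-signal fit vs DMSO baseline.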
# [7] = read-out: Interleukin-8 (IL8), CXCL8 (gene 3576); assay: BSK_BE3C_IL8: BioMAP Diversity Plus: BE3C Assay for Interleukin-8 (IL8) Biomarker Activity (AID 2284280); conditions: primary human bronchial epithelial cells
# How it was run: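 Primary human bronchial epithelial cells (BE3C system) were exposed to test chemical for 24 h, and IL-8 levels were then measured by ELISA. Activity was fitted in the positive (gain-of-signal) direction against a DMSO negative-control baseline.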
# [8] = read-out: Matrix Metallopeptidase 3 (MMP3), MMP3 (gene 4314); assay: BSK_BF4T_MMP3: BioMAP Diversity Plus: BF4T Assay for Matrix Metallopeptidase 3 (MMP3) Biomarker Activity (AID 2284271); conditions: primary human bronchial epithelial cells with fibroblasts
# How it was run: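 MMP-3 level read by ELISA after 24 h chemical exposure of bronchial epithelial cell/dermal fibroblast co-cultures, fitted upward relative to DMSO. Parallel cultures stained with 0.1% SRB after TCA fixation gauge overt cytotoxicity.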
# [9] = BSK_BF4T_SRB: Viability Assessment in the BioMAP Diversity Plus: BF4T Assay (AID 2284274); conditions: primary human bronchial epithelial cells with fibroblasts;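 as to AC50: measured 24 h after compound addition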
# How it was run: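 Cytotoxicity measured as total protein: cells fixed with 10% TCA, stained with 0.1% SRB, read at 560 nm. Bronchial epithelial/dermal fibroblast co-culture, 24 h after dosing, with positive-direction fitting relative to DMSO.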
# [10] = read-out: Interferon-inducible T-cell alpha chemoattractant (ITAC), CXCL11 (gene 6373); assay: BSK_BE3C_ITAC: BioMAP Diversity Plus: BE3C Assay for Interferon-inducible T-cell alpha chemoattractant (ITAC) Biomarker Activity (AID 2284279); conditions: primary human bronchial epithelial cells
# How it was run: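 Steps: dose human bronchial epithelial cells with chemical; incubate 24 h; measure I-TAC by ELISA; fit endpoint in positive direction against DMSO control. Cytotoxicity was checked in parallel cultures by SRB staining at harvest.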
smiles,measurement,setting,value
OCCCC(F)(F)C(F)(F)C(F)(F)C(F)(F)C(F)(F)C(F)(F)C(F)(F)F,AC50,[1],56.6 µM (active) and 47.7 µM (active)
same,AC50,[2],47.5 µM (active) and 39.4 µM (active)
same,AC50,[3],47.8 µM (active) and 45.7 µM (active)
same,AC50,[4],44.8 µM (active) and 55.3 µM (active)
same,AC50,[5],47.5 µM (active)
same,outcome,[5],inactive
same,AC50,[6],53.8 µM (active) and 51.3 µM (active)
same,AC50,[7],37.1 µM (active) and 43 µM (active)
FC(F)(F)C(F)(F)CNCC(F)(F)C(F)(F)F,outcome,[8],inactive
same,outcome,[1],inactive
same,outcome,[2],inactive
same,outcome,[9],inactive
same,outcome,[3],inactive
same,outcome,[4],inactive
same,outcome,[5],inactive
same,outcome,[6],inactive
same,outcome,[7],inactive
O=C(O)C(F)(F)C(F)(F)C(F)(F)F,outcome,[8],inactive
same,outcome,[1],inactive
same,outcome,[2],inactive
same,outcome,[3],inactive
same,outcome,[4],inactive
same,outcome,[5],inactive
same,outcome,[6],inactive
same,outcome,[10],inactive
same,outcome,[7],inactive
O=C(O)C(F)(F)C(F)(F)C(F)(F)C(F)(F)C(F)(F)C(F)(F)C(F)(F)C(F)(F)Cl,AC50,[1],10.7 µM (active) and 5.95 µM (active)
same,AC50,[2],44.8 µM (active) and 42.7 µM (active)
same,AC50,[9],36.9 µM (active) and 39.9 µM (active)
same,AC50,[3],45.3 µM (active) and 46.1 µM (active)
same,AC50,[4],37.1 µM (active) and 30 µM (active)
same,outcome,[5],inactive
same,AC50,[6],45.1 µM (active) and 45.8 µM (active)
same,AC50,[7],38 µM (active) and 30 µM (active)
NC(=O)C(F)(F)C(F)(F)C(F)(F)C(F)(F)F,outcome,[1],inactive
same,outcome,[2],inactive
same,outcome,[9],inactive
same,outcome,[3],inactive
same,outcome,[4],inactive
same,outcome,[5],inactive
same,outcome,[6],inactive
same,outcome,[7],inactive
FC(F)(F)C(F)(F)C(F)(F)C(F)(F)C(F)(F)C(F)(F)CCS,outcome,[8],inactive
same,outcome,[1],inactive
same,outcome,[2],inactive
same,outcome,[9],inactive
same,outcome,[3],inactive
same,outcome,[4],inactive
same,AC50,[5],0.876 µM (active)
same,outcome,[5],inactive
same,outcome,[6],inactive
same,outcome,[7],inactive
O=C(O)C(F)(OC(F)(F)C(F)(OC(F)(F)C(F)(F)C(F)(F)F)C(F)(F)F)C(F)(F)F (configuration not stated),outcome,[1],inactive
same,outcome,[2],inactive
same,outcome,[9],inactive
same,outcome,[3],inactive
same,outcome,[4],inactive
same,outcome,[5],inactive
same,outcome,[6],inactive
same,outcome,[10],inactive
same,AC50,[7],25 nM (active)
same,outcome,[7],inactive
OCC(F)(F)C(F)(F)C(F)(F)C(F)(F)C(F)(F)C(F)F,outcome,[8],inactive
same,outcome,[1],inactive
same,outcome,[2],inactive
same,outcome,[3],inactive
same,outcome,[4],inactive
same,outcome,[5],inactive
same,outcome,[6],inactive
same,outcome,[7],inactive
C=CC(=O)OCC(F)(F)C(F)(F)C(F)(F)C(F)(F)COC(=O)C=C,AC50,[1],8.21 µM (active) and 9.07 µM (active)
same,outcome,[2],inactive
same,AC50,[3],30 µM (active)
same,outcome,[3],inactive
same,AC50,[4],18.2 µM (active)
same,outcome,[4],inactive
same,outcome,[5],inactive
same,AC50,[6],26.3 µM (active) and 25.9 µM (active)
same,AC50,[10],45.3 µM (active) and 39.4 µM (active)
same,AC50,[7],7.98 µM (active) and 7.77 µM (active)
FC(F)(F)C(F)(F)C(F)(F)C(F)(F)C(F)(F)C(F)(F)C(F)(F)I,outcome,[8],inactive
same,outcome,[1],inactive
same,outcome,[2],inactive
same,outcome,[3],inactive
same,outcome,[4],inactive
same,outcome,[5],inactive
same,outcome,[6],inactive
same,outcome,[10],inactive
same,outcome,[7],inactive
O=S(=O)(O)C(F)(F)C(F)(F)C(F)(F)C(F)(F)C(F)(F)C(F)(F)C(F)(F)F,outcome,[1],inactive
same,outcome,[2],inactive
same,outcome,[9],inactive
same,outcome,[3],inactive
same,outcome,[4],inactive
same,outcome,[5],inactive
same,outcome,[6],inactive
same,outcome,[7],inactive
N=C(N)C(F)(F)C(F)(F)C(F)(F)C(F)(F)C(F)(F)C(F)(F)C(F)(F)F,outcome,[1],inactive
same,outcome,[2],inactive
same,outcome,[3],inactive
same,outcome,[4],inactive
same,AC50,[5],30 µM (active)
same,outcome,[5],inactive
same,outcome,[6],inactive
same,outcome,[10],inactive
same,AC50,[7],30000 nM (active)
same,outcome,[7],inactive

# — PubChem BioAssay (EPA / NIEHS)
